# Test results reported in PubChem BioAssay.
# Where “and” joins values, the source holds several entries; their conditions need not be identical. Identical values can stand only once. More than one record can exist for a structure, and the calls need not agree. Calls of active or inactive are those of the source.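 Rule for the calls, unless noted: active = thallium flux through the channel raised or lowered by more than 3 SD from vehicle-only wells, actives on both sides; inactive = the rest.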
# Key:
# [1] = system: Hepatitis C virus NS3 helicase; assay: blockers of NS3h binding to DNA – biochemical, fluorescence polarization, NIH Clinical Collection, primary screen (AID 743270; call rule not given here); settings: NS3 helicase binding to Cy5-dT15 DNA, stronger effect = higher value, concentration not given here
# [2] = biological target: Single-stranded DNA-binding protein (Escherichia coli (strain K12)) (UniProt P0AGE0); assay: SSB-ssDNA binding inhibitors – biochemical, fluorescence polarization, NIH Clinical Collection, counter-screen for HCV NS3 helicase inhibitor project (AID 743271; in the data active = inhibition above about 28%); settings: E. coli SSB-DNA binding, stronger effect = higher value, concentration not given here
# [3] = compounds distorting NS3 helicase fluorescence signal – biochemical, NIH Clinical Collection, artefact control for HCV NS3 helicase inhibitor project (AID 743272; call rule not given here;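 note: HCV NS3 helicase with a Cy5 labelled single stranded DNA probe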); settings: fluorescence interference counterscreen, HCV NS3 helicase assay; stronger effect = lower value
# [4] = Wnt pathway potentiators raising nuclear beta-catenin – imaging, WNT3A-conditioned medium, mouse C2C12, NPC library, primary screen (AID 1117326; in the data active = nuclear beta-catenin stimulation mostly above about 4.2%, no sharp cut-off; inactive = mostly below about 10%); settings: stronger effect = higher value
# [5] = stimulators of insulin release from INS-1E, primary screen, cell-based, 5 mM glucose, NPC library (AID 1117329;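 active = compound raises insulin release from rat beta cells at 5 mM glucose, no numeric limit stated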); settings: rat INS-1E insulin secretion, at 10 µM, stronger effect = higher value
# [6] = growth inhibition of GSK3B-pretreated HCT116 cells – cell-based, CellTiter-Glo, 0.2 to 20 µM (AID 1117336;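 active = compounds lowering colon cancer cell viability after pretreatment blocking the GSK3B kinase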); settings: HCT116 viability after GSK3B inhibitor, at 20 µM, stronger effect = higher value
# [7] = inhibition of endothelial tube formation, primary screen, imaging, VEGF stimulated, CD31 staining, tube area, NPC library (AID 1117340;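 active = compound that reduces growth-factor-driven endothelial tube area in a mixed cell culture, no cutoff stated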); settings: VEGF-stimulated ADSC/ECFC co-culture, at 10 µM, stronger effect = higher value
# [8] = GLP1 release stimulators, primary, NCI-H716, NPC library (AID 1117341;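 active = compound raises GLP1 secretion from the human gut endocrine cells, with no numeric limit stated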); settings: NCI-H716 cells, at 10 µM, stronger effect = higher value
# [9] = HCT116 colon cancer cell growth inhibition, primary screen, CellTiter-Glo luminescence, NPC library (AID 1117342;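 active = compounds that lower survival of HCT116 colon cancer cells in the luminescence readout, no numeric limit stated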); settings: at 20 µM (top of the series)
# [10] = reduced SW480 viability measured with CellTiter-Glo, NPC library, primary (AID 1117343;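 active = compounds that lower viability of the colon cancer cells in the luminescence readout, with no numeric limit stated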); settings: CellTiter-Glo luminescence; at 20 µM (top of the series)
# [11] = NPC library primary testing for decreased DLD-1 cell viability via CellTiter-Glo (AID 1117346;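 active = compounds that lower survival of DLD-1 colon cancer cells in the luminescence readout, no cutoff given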); settings: DLD-1 viability, CellTiter-Glo luminescence; at 20 µM (top of the series)
# [12] = biological target: 6-phosphogluconate dehydrogenase, decarboxylating (Homo sapiens) (UniProt P52209); assay: inhibition of human phosphogluconate dehydrogenase – biochemical, recombinant enzyme, NADPH absorbance, primary screen (AID 1159550;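 active = at least 20% inhibition of 6-phosphogluconate dehydrogenase activity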); settings: recombinant 6PGD, NADPH absorbance 341 nm; at 10 µM; stronger effect = higher value
# [13] = EMT-state selective cytotoxicity in co-culture – imaging, PC-3E GFP, TEM4-18 mCherry, primary screen (AID 1345086;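 active = compounds killing one labelled cell type while sparing the other, by normalised counts and ratio limits, not self-fluorescent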;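 note: cells exposed to compound for 72 h before imaging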;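 for red/green cell ratio (normalised): normalised mesenchymal count divided by normalised epithelial count so high means epithelial killing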); settings: PC-3E GFP / TEM4-18 mCherry co-culture, imaging cell counts, at 1 µM
# [14] = viability loss with induced miR-34 in A549 – imaging, A549 dox-inducible miR-34, nuclei and caspase counts, primary screen (AID 1347080;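 active = compounds whose cell count with miR-34 switched on is under 0.7 times the count with it off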); settings: A549 miR-34 inducible, Hoechst nuclei count, 48 h
# [15] = MELAS cybrid and Rieske KO viability enhancers – cell-based, MELAS cybrids, Rieske KO mouse fibroblasts, CellTiter-Glo, primary screen (AID 1508586;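 active = mean z-score across replicates of 1.96 or higher in either the MELAS or the Rieske mutant cell line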;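 note: z relative to plate mean and SD of compound and empty wells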); settings: low glucose
# [16] = biological target: NAD(+) hydrolase SARM1 (Homo sapiens) (UniProt Q6SZW1); assay: blocking NAD cleavage by SARM1 SAM-TIR – cell lysate, NAD-Glo luminescence (AID 1508614;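 active = compound whose remaining NAD level is above about 45 nM, limit read from the data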;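 note: higher remaining NAD means stronger inhibition of SARM1 NADase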); settings: SAM-TIR HEK293T lysate NADase, at 1 µM, stronger effect = higher value
# [17] = biological target: Mitogen-activated protein kinase 7 (Homo sapiens) (UniProt Q13164); assay: Gal4-ERK5 driven luciferase induction – cell-based, HTS, primary screen (AID 1508626;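 active = luciferase signal above three times the same-plate solvent-only control wells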;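 note: luciferase driven by Gal4-ERK5 fusion binding five Gal4 sites before minimal TATA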); settings: HeLa Gal4-ERK5 transactivation, 18 h, at 5 µM, stronger effect = higher value
# F380Y = assay: BK channel mutant inhibitors and activators – cell-based, U2OS BacMam, thallium flux, beta subunits, selectivity assay, profiling panel (AID 1259406); settings: U2OS BacMam BK variants, at 30 µM;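 note: initial slope of Thallos dye fluorescence rise after thallium is added; log ratio against the mean of 0.3% DMSO vehicle wells on the same plate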
# F380Y/beta2Delta = assay: as above; settings: U2OS BacMam BK variants, at 30 µM
# [18] = biological target: Calcium-activated potassium channel subunit alpha-1 (Homo sapiens) + Leucine-rich repeat-containing protein 26 (Homo sapiens) (UniProt Q12791+Q2I0M4); assay: as above; settings: U2OS BacMam BK variants, F380Y/Slo1WT/gamma1, at 30 µM
# [19] = stronger effect = lower value, cell number ratio, induced over uninduced
# [20] = measured here: relative caspase fold change +Dox/-Dox
# [21] = measured here: total cells with miR-34 induction, stronger effect = lower value
# [22] = measured here: total cells without miR-34 induction
# [23] = MELAS cybrid survival, CellTiter-Glo 48 h, stronger effect = higher value
# [24] = Rieske KO mouse fibroblast survival, CellTiter-Glo 72 h
# Sequence of 6-phosphogluconate dehydrogenase, decarboxylating (Homo sapiens) (P52209 whole entry, looked up): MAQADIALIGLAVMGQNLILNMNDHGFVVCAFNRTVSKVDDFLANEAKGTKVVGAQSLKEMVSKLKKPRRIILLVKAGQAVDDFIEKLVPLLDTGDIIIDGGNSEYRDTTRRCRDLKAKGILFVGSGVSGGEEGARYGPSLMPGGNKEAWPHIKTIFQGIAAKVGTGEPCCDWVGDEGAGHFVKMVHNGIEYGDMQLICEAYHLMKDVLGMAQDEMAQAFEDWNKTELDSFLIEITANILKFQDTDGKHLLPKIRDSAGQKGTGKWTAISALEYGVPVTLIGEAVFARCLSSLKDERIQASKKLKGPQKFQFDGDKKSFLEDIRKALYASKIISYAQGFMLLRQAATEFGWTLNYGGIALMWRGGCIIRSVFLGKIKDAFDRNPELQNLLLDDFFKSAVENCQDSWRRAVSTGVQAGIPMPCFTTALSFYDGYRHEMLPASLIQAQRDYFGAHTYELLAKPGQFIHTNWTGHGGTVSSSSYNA
# Sequence of Mitogen-activated protein kinase 7 (Homo sapiens) (Q13164 whole entry, looked up, the tested form may be a part): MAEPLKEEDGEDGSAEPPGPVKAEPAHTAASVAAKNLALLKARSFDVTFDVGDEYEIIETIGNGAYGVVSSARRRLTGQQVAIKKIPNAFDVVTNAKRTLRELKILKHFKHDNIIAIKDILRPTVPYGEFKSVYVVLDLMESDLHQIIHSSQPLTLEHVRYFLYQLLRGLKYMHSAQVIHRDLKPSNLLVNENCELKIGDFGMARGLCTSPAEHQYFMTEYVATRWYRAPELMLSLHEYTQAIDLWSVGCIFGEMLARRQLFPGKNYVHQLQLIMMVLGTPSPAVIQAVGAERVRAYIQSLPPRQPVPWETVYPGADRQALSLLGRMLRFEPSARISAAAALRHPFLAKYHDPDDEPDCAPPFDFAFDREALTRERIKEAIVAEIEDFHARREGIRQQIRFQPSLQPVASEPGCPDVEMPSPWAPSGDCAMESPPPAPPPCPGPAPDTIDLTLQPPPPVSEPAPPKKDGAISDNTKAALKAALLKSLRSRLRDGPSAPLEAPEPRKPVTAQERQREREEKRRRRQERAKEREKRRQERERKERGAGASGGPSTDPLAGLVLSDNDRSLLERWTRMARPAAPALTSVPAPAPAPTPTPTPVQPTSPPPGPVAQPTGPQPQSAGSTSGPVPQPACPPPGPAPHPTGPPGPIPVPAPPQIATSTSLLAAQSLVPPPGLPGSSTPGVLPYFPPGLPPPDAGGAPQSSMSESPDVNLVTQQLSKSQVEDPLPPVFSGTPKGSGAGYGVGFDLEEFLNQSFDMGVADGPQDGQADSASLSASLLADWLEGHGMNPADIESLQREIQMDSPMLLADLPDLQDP
# Sequence of NAD(+) hydrolase SARM1 (Homo sapiens) (Q6SZW1 whole entry, looked up, the tested form may be a part): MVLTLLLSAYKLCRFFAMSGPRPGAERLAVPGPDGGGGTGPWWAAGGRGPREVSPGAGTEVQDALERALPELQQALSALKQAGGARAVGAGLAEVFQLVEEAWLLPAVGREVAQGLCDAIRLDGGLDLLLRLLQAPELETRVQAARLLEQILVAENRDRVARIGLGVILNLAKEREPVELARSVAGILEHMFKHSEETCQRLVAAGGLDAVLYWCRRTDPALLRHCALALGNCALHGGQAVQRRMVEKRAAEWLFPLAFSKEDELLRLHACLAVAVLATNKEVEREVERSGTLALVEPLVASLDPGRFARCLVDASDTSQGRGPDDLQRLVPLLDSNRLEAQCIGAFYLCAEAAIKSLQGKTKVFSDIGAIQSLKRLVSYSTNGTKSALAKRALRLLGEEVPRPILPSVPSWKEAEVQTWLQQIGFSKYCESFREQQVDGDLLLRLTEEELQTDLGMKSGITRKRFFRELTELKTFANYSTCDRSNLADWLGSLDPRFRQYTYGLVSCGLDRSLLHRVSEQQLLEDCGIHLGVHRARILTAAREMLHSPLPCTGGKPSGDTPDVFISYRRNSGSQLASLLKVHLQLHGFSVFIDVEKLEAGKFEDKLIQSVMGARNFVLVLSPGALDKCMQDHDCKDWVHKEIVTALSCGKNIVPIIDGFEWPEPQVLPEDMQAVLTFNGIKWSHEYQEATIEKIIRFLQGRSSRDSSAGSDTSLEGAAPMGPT
# Sequence of Calcium-activated potassium channel subunit alpha-1 (Homo sapiens) + Leucine-rich repeat-containing protein 26 (Homo sapiens) (Q2I0M4 whole entry, looked up, one chain of several): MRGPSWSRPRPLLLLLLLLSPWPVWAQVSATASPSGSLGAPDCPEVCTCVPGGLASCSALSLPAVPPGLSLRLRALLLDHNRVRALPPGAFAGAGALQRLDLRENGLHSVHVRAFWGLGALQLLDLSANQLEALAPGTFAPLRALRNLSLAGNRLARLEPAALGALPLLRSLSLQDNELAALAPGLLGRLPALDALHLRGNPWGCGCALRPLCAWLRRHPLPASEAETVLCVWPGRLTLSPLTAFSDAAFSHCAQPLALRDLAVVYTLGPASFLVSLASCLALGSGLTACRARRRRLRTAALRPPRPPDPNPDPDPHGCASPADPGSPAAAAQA
structure (smiles),measurement,setting,value
CN(C)c1ccc(O)c2c1C[C@H]1C[C@H]3[C@H](N(C)C)C(=O)C(C(N)=O)=C(O)[C@@]3(O)C(=O)C1=C2O,inhibition,[1],-8.64% (inactive)
same,inhibition,[2],0.29% (inactive)
same,fluorescence ratio,[3],0.89 (inactive)
same,nuclear beta-catenin stimulation,[4]; at 10 µM,3.7% (inactive)
same,nuclear beta-catenin stimulation,"[4]; stimulation, at 2 µM",6.6%
same,insulin secretion stimulation,[5],1.5% (inactive)
same,viability decrease,[6],-31.1% (inactive)
same,tube area decrease,[7],6.7% (inactive)
same,GLP1 secretion stimulation,[8],-1.4% (inactive)
same,inhibition of viability,[9],17.9% (inactive)
same,viability decrease (inhibition),[10],65.6% (active)
same,viability decrease (inhibition),[11],74.4% (active)
same,inhibition,[12],-17.9% (inactive)
same,red/green cell ratio (normalised),"[13]; actives lie on both sides, counts scaled to control wells, 1 = unselective",1.2 (inactive)
same,normalised cell number,[13]; measured here: epithelial PC-3E GFP cell survival,0.99
same,normalised cell number,[13]; measured here: mesenchymal TEM4-18 mCherry cell survival,1.19
same,fold change,[14]; [19],1.15 (inactive) and 0.819 (inactive) and 0.689 (active)
same,fold change,[14]; [20],0.974 and 2.86 and 1.89
same,cell count,[14]; [21],2650 and 5110 and 3260
same,cell count,[14]; [22],2300 and 6240 and 4740
same,z-score,[15]; [23],-2.76 (inactive) and 0.283 (inactive)
same,z-score,[15]; [24],-3.81 and -1.93
same,remaining NAD,[16],10 nM (inactive)
same,luciferase signal,[17],52 AU (inactive)
same,log fold change Tl+ flux,F380Y,-0.0263 (inactive)
same,log fold change Tl+ flux,F380Y/beta2Delta,0.045 (inactive)
same,log fold change Tl+ flux,[18],0.0283 (inactive)
C[C@@H]1O[C@@H](OC[C@H]2O[C@@H](Oc3c(-c4ccc(O)c(O)c4)oc4cc(O)cc(O)c4c3=O)[C@H](O)[C@@H](O)[C@@H]2O)[C@H](O)[C@H](O)[C@H]1O,inhibition,[1],5.94% (inactive)
same,inhibition,[2],11.4% (inactive)
same,fluorescence ratio,[3],1.02 (inactive)
same,nuclear beta-catenin stimulation,[4]; at 10 µM,0% (inactive)
same,nuclear beta-catenin stimulation,"[4]; stimulation, at 2 µM",1.9%
same,insulin secretion stimulation,[5],0.6% (inactive)
same,viability decrease,[6],56% (active)
same,tube area decrease,[7],4.5% (inactive)
same,GLP1 secretion stimulation,[8],-1.2% (inactive)
same,inhibition of viability,[9],70.9% (active)
same,viability decrease (inhibition),[10],59.4% (active)
same,viability decrease (inhibition),[11],44.7% (inactive)
same,inhibition,[12],4.58% (inactive)
same,remaining NAD,[16],10 nM (inactive)
same,log fold change Tl+ flux,F380Y,-0.0319 (inactive)
same,log fold change Tl+ flux,F380Y/beta2Delta,0.0273 (inactive)
same,log fold change Tl+ flux,[18],-0.026 (inactive)
C[C@]12C=CC(=O)C=C1CC[C@@H]1[C@@H]2C(=O)C[C@@]2(C)[C@H]1CC[C@]2(O)C(=O)CO,inhibition,[1],-0.45% (inactive)
same,inhibition,[2],-1.24% (inactive)
same,fluorescence ratio,[3],0.95 (inactive)
same,nuclear beta-catenin stimulation,[4]; at 10 µM,0.6% (inactive)
same,nuclear beta-catenin stimulation,"[4]; stimulation, at 2 µM",0.8%
same,insulin secretion stimulation,[5],-2.5% (inactive)
same,viability decrease,[6],-21.3% (inactive)
same,tube area decrease,[7],-13.7% (inactive)
same,GLP1 secretion stimulation,[8],0.9% (inactive)
same,inhibition of viability,[9],-8.2% (inactive)
same,viability decrease (inhibition),[10],-6.4% (inactive)
same,viability decrease (inhibition),[11],-11.6% (inactive)
same,inhibition,[12],-6.11% (inactive)
same,fold change,[14]; [19],0.98 (inactive) and 0.843 (inactive) and 0.886 (inactive)
same,fold change,[14]; [20],1.65 and 0.777 and 1.15
same,cell count,[14]; [21],10300 and 7950 and 9680
same,cell count,[14]; [22],10500 and 9420 and 10900
same,z-score,[15]; [23],0.134 (inactive) and 0.541 (inactive)
same,z-score,[15]; [24],-0.259 and 0.148
same,remaining NAD,[16],10 nM (inactive)
same,luciferase signal,[17],28 AU (inactive)
same,log fold change Tl+ flux,F380Y,0.00715 (inactive)
same,log fold change Tl+ flux,F380Y/beta2Delta,0.0137 (inactive)
same,log fold change Tl+ flux,[18],-0.00874 (inactive)
Cc1cccc(CN2CCN(C(c3ccccc3)c3ccc(Cl)cc3)CC2)c1 (configuration not stated),inhibition,[1],-3.18% (inactive)
same,inhibition,[2],7.91% (inactive)
same,fluorescence ratio,[3],0.96 (inactive)
same,nuclear beta-catenin stimulation,[4]; at 10 µM,5.6% (inactive)
same,nuclear beta-catenin stimulation,"[4]; stimulation, at 2 µM",-0.6%
same,insulin secretion stimulation,[5],-1.7% (inactive)
same,viability decrease,[6],77.3% (active)
same,tube area decrease,[7],33.4% (inactive)
same,GLP1 secretion stimulation,[8],-2.1% (inactive)
same,inhibition of viability,[9],83.5% (active)
same,viability decrease (inhibition),[10],116% (active)
same,viability decrease (inhibition),[11],87.8% (active)
same,inhibition,[12],-14.5% (inactive)
same,fold change,[14]; [19],0.91 (inactive) and 0.869 (inactive) and 0.905 (inactive)
same,fold change,[14]; [20],2.01 and 1.32 and 1.69
same,cell count,[14]; [21],8220 and 9250 and 10600
same,cell count,[14]; [22],9040 and 10700 and 11700
same,z-score,[15]; [23],-0.845 (inactive)
same,z-score,[15]; [24],-0.151
same,remaining NAD,[16],10 nM (inactive)
same,luciferase signal,[17],96 AU (inactive)
same,log fold change Tl+ flux,F380Y,0.0137 (inactive)
same,log fold change Tl+ flux,F380Y/beta2Delta,0.0401 (inactive)
same,log fold change Tl+ flux,[18],-0.0345 (inactive)
